# Many of the other results were omitted from the sample, so the strongest signals are more common in it than they were.
# Experiments:
# Assay in all cases: glycan array binding signal (z-score within array); higher = stronger binding
# Conditions in all cases: glycan notation: IUPAC condensed, linker removed
# [1] = molecular target: Fuc(a1-2)Gal(b1-3)GlcNAc(b1-2)Man(a1-3)[Fuc(a1-2)Gal(b1-3)GlcNAc(b1-2)Man(a1-6)]Man(b1-4)GlcNAc(b1-4)[Fuc(a1-6)]GlcNAc
# Method in brief: (§1)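 Arrays were curated from the Consortium for Functional Glycomics database, 3228 in total, and kept only where the protein sequence was available. Binding is expressed as a within-array Z-score. This score was averaged across arrays of the same protein sequence at different concentrations or buffers and across linkers, and negative values can be read as non-binding.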
# [2] = molecular target: Fuc(a1-2)Gal(b1-4)Glc6S
# Method in brief: as §1
# [3] = molecular target: Fuc(a1-2)[Gal(a1-3)]Gal(b1-4)GlcNAc(b1-2)Man(a1-3)[Fuc(a1-2)[Gal(a1-3)]Gal(b1-4)GlcNAc(b1-2)Man(a1-6)]Man(b1-4)GlcNAc(b1-4)GlcNAc
# Method in brief: as §1
# [4] = molecular target: Fuc(a1-2)[GalNAc(a1-3)]Gal(b1-4)GlcNAc(b1-2)Man(a1-3)[Fuc(a1-2)[GalNAc(a1-3)]Gal(b1-4)GlcNAc(b1-2)Man(a1-6)]Man(b1-4)GlcNAc(b1-4)GlcNAc
# Method in brief: as §1
# [5] = molecular target: Fuc(a1-2)[GalNAc(a1-3)]Gal(b1-4)[Fuc(a1-3)]GlcNAc
# Method in brief: as §1
# [6] = molecular target: Fuc(a1-3)[Gal(b1-4)]GlcNAc(b1-4)Gal(b1-4)[Fuc(a1-3)]GlcNAc(b1-4)Gal(b1-4)[Fuc(a1-3)]GlcNAc
# Method in brief: as §1
# [7] = molecular target: Fuc(a1-3)[Gal3S(b1-4)]GlcNAc6S
# Method in brief: as §1
# [8] = molecular target: Gal(a1-3)Gal(b1-3)[Fuc(a1-4)]GlcNAc(b1-2)Man(a1-3)[Gal(a1-3)Gal(b1-3)[Fuc(a1-4)]GlcNAc(b1-2)Man(a1-6)]Man(b1-4)GlcNAc(b1-4)GlcNAc
# Method in brief: as §1
# [9] = molecular target: Gal(b1-3)GalNAc
# Method in brief: as §1
# [10] = molecular target: Gal(b1-3)GalNAc(a1-3)[Fuc(a1-2)]Gal(b1-4)Glc
# Method in brief: as §1
# [11] = molecular target: Gal(b1-3)GalNAc(b1-4)Gal(b1-4)Glc
# Method in brief: as §1
# [12] = molecular target: Gal(b1-3)GlcNAc(b1-2)Man(a1-3)[Gal(b1-3)GlcNAc(b1-2)Man(a1-6)]Man(b1-4)GlcNAc(b1-4)GlcNAc
# Method in brief: as §1
# [13] = molecular target: Gal(b1-3)[Fuc(a1-4)]GlcNAc
# Method in brief: as §1
# [14] = molecular target: Gal(b1-4)GlcNAc(b1-2)Man(a1-3)Man(b1-4)GlcNAc(b1-4)GlcNAc
# Method in brief: as §1
# [15] = molecular target: Gal(b1-4)GlcNAc(b1-2)[Gal(b1-4)GlcNAc(b1-4)]Man(a1-3)[Gal(b1-4)GlcNAc(b1-2)[Gal(b1-4)GlcNAc(b1-6)]Man(a1-6)]Man(b1-4)GlcNAc(b1-4)GlcNAc
# Method in brief: as §1
# [16] = molecular target: Gal(b1-4)GlcNAc(b1-2)[Gal(b1-4)GlcNAc(b1-4)]Man(a1-3)[GlcNAc(b1-4)][Gal(b1-4)GlcNAc(b1-2)Man(a1-6)]Man(b1-4)GlcNAc(b1-4)GlcNAc
# Method in brief: as §1
# [17] = molecular target: Gal(b1-4)GlcNAc(b1-3)Gal(b1-4)[Fuc(a1-3)GlcNAc(b1-6)]Gal(b1-4)Glc
# Method in brief: as §1
# [18] = molecular target: Gal6S(b1-4)GlcNAc6S
# Method in brief: as §1
# [19] = molecular target: Glc(a1-6)Glc(a1-6)Glc
# Method in brief: as §1
# [20] = molecular target: Glc(b1-4)Glc
# Method in brief: as §1
# [21] = molecular target: GlcA(b1-3)GlcNAc
# Method in brief: as §1
# [22] = molecular target: GlcNAc(a1-4)Gal(b1-4)GlcNAc(b1-3)Gal(b1-4)GlcNAc
# Method in brief: as §1
# [23] = molecular target: GlcNAc(a1-4)Gal(b1-4)GlcNAc(b1-3)Gal(b1-4)[Fuc(a1-3)]GlcNAc(b1-3)Gal(b1-4)[Fuc(a1-3)]GlcNAc
# Method in brief: as §1
# [24] = molecular target: GlcNAc(b1-2)Man(a1-3)[GlcNAc(b1-2)Man(a1-6)]Man(b1-4)GlcNAc(b1-4)[Fuc(a1-6)]GlcNAc
# Method in brief: as §1
# [25] = molecular target: GlcNAc(b1-2)[GlcNAc(b1-4)]Man(a1-3)[GlcNAc(b1-4)][GlcNAc(b1-2)Man(a1-6)]Man(b1-4)GlcNAc(b1-4)GlcNAc
# Method in brief: as §1
# [26] = molecular target: GlcNAc(b1-3)Man
# Method in brief: as §1
# [27] = molecular target: GlcNAc(b1-3)[GlcNAc(b1-6)]GalNAc
# Method in brief: as §1
# [28] = molecular target: Man(a1-3)[Man(a1-6)]Man
# Method in brief: as §1
# [29] = molecular target: Man(a1-6)Man
# Method in brief: as §1
# [30] = molecular target: Neu5Ac(a2-3)Gal(b1-3)GalNAc(b1-3)Gal(a1-4)Gal(b1-4)Glc
# Method in brief: as §1
binder,measurement,setting,value
Tectonin 2 (Laccaria bicolor) (protein) MPWKGISGSLSRISAGSVTNVWGVNAANNIYRYTGDDAKPWVQIPGALTDIGAAADGTVWGVNAAGNIYRYVWDSNHWTQIKGALKRISAGSRTNVWGVNAGGAIYRYTGDDANPWVQIPGVLSDIGAGADGTVWGVNAAGEIYRYTGDQGDPNHWVKIPGALSAISAGIKTNVWGVNSANNIYTSTGDDKNPWLGIGGSLVDIGAGTDGVVWGVNAGGGIYRWIRD,glycan array binding signal (z-score),[1],-0.069
same,glycan array binding signal (z-score),[2],-0.349
same,glycan array binding signal (z-score),[3],9.62
same,glycan array binding signal (z-score),[4],-0.16
same,glycan array binding signal (z-score),[5],-0.145
same,glycan array binding signal (z-score),[6],-0.16
same,glycan array binding signal (z-score),[7],0.299
same,glycan array binding signal (z-score),[8],-0.008
same,glycan array binding signal (z-score),[9],-0.212
same,glycan array binding signal (z-score),[10],-0.46
same,glycan array binding signal (z-score),[11],-0.123
same,glycan array binding signal (z-score),[12],0.354
same,glycan array binding signal (z-score),[13],-0.348
same,glycan array binding signal (z-score),[14],-0.226
same,glycan array binding signal (z-score),[15],-0.038
same,glycan array binding signal (z-score),[16],0.732
same,glycan array binding signal (z-score),[17],-0.568
same,glycan array binding signal (z-score),[18],2.71
same,glycan array binding signal (z-score),[19],-0.136
same,glycan array binding signal (z-score),[20],-0.277
same,glycan array binding signal (z-score),[21],4.49
same,glycan array binding signal (z-score),[22],-0.238
same,glycan array binding signal (z-score),[23],2.15
same,glycan array binding signal (z-score),[24],0.258
same,glycan array binding signal (z-score),[25],-0.327
same,glycan array binding signal (z-score),[26],-0.371
same,glycan array binding signal (z-score),[27],-0.21
same,glycan array binding signal (z-score),[28],-0.426
same,glycan array binding signal (z-score),[29],-0.438
same,glycan array binding signal (z-score),[30],0.073
